According to PubChem BioAssay:

Legend:
[1] = biological target: Tumor necrosis factor receptor superfamily member 10B (Homo sapiens) (UniProt O14763); assay: viability loss of caspase-8 NB7 cells with TRAIL – with/without TRAIL, luminescence panel, confirmation (AID 651596); conditions: NB7 neuroblastoma + caspase-8, TRAIL sensitization, NB7 Caspase-8, with TRAIL, mean of runs, at 10 µM, stronger effect = higher value
[2] = as above; conditions: NB7 neuroblastoma + caspase-8, without TRAIL, NB7 Caspase-8, without TRAIL, mean of runs, at 10 µM

Sequence of Tumor necrosis factor receptor superfamily member 10B (Homo sapiens) (O14763 whole entry, looked up): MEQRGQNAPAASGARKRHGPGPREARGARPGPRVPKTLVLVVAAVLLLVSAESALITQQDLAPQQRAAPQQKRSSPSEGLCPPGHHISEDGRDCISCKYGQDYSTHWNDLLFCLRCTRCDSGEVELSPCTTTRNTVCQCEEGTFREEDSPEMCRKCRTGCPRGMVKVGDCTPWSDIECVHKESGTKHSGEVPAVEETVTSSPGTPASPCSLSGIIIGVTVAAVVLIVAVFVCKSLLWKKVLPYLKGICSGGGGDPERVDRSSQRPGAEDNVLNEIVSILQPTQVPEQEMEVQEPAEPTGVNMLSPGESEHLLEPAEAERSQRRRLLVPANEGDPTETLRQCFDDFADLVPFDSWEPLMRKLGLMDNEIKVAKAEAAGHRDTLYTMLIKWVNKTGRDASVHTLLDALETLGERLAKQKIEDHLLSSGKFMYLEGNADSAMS

Structure (SMILES)	activity [1]	activity [2]
O=C(Nc1ccc(N2CCN(C(=O)c3ccccc3)CC2)cc1)c1ccc([N+](=O)[O-])o1	89%	99.3%
COc1ccc(-c2cc3ccccc3cn2)cc1	57.4%	54.3%
O=C(Nc1ccccc1)c1cn2ccccc2n1	54.9%	55.7%
CCCCN(C)C(=O)c1ccc(Nc2nc(C(N)Cc3ccc(C(F)(F)F)cc3)cs2)nc1 (configuration not stated)	56.9%	90.2%
O=C(CSc1nnc(-c2csc3c2CCCC3)o1)Nc1ccccc1	76.4%	76.5%
Cc1cccc(NC(=S)NNC(=O)c2ccc3c(c2)OCO3)c1	39.1%	49.8%
Cc1ccc(-c2cc3onc(-c4ccccc4)c3c(=O)n2C)cc1	75%	72.3%
Cc1nn(-c2ccccc2)c(Cl)c1/C=N/NC(=O)c1ccn[nH]1	79.8%	71.3%
COc1ccc(C(=O)/C=C/Nc2cc(C)ccn2)cc1	66.9%	52.5%
Oc1ccc(-c2cn3cc(C(F)(F)F)ccc3n2)cc1	89.1%	87.5%
COc1ccc(C(=O)O/N=C(\N)Cc2ccc(Cl)cc2)cc1OC	99.3%	95.8%
C/C(=N\Nc1nc(C)cc(-c2ccccc2)n1)c1cccc(N)c1	41.5%	32.7%
O=C(/C=C/c1ccc([N+](=O)[O-])cc1)Nc1ncc([N+](=O)[O-])s1	69.1%	68.5%
CCOc1ccc(-c2cc(C(=O)N/N=C/c3cccnc3)c3ccccc3n2)cc1	74.2%	74.4%
CC(=O)Nc1ccc(/C=N/Nc2nc3ccccc3[nH]2)cc1	76.2%	75.5%
COc1cc(C2Nc3ccccc3C(=O)N2c2ccc3c(c2)OCCO3)ccc1OCC(C)C (configuration not stated)	64.9%	63.5%
